# Bioassay records deposited in PubChem BioAssay by The Scripps Research Institute Molecular Screening Center.
# ssDAF-12 act = activates DAF-12 receptor from parasite S. stercoralis; HEK293 ssDAF-12/GRIP1 lit1-tk-luc reporter, luminescence; % of 3 µM dafachronic acid response; activation, % at 6.8 µM; hit rate 1% among 370,000; AID 652126;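 active = activation above the mean over all tested compounds plus 3 SD, cut at about 0.9% in these data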;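 also: 0% = DMSO-only wells and 100% = 3 µM delta7-dafachronic acid wells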
# hgDAF12 agonist = agonists of H. glycines DAF-12 nuclear receptor | activation, % at 6.8 µM | HEK293 GAL4-hgDAF12 UAS-luciferase reporter, agonist luminescence; normalized to butyrate control | hit rate 1.8% among 370,000;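 active = activation above a cutoff set at the mean of all screened compounds plus 3 SD, cut at about 10% in these data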;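 also: 0% = DMSO wells and 100% = sodium butyrate wells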
# hcDAF-12 act = activates DAF-12 receptor from parasite H. contortus; HEK293 hcDAF-12 lit1-tk-luc reporter, luminescence; 0% DMSO, 100% Δ7-dafachronic acid; activation, % at 6.8 µM; hit rate 1.4% among 370,000; AID 652067;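 active = activation above the mean of all tested compounds plus 3 SD, cut at about 5.5% in these data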;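 also: 100% = response to 3 µM Δ7-dafachronic acid high control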
# DAX1 inh-1 = inhibitors of human orphan nuclear receptor DAX1 (NR0B1) | AID 504766 | HEK293 Gal4-DAX1 luciferase reporter, luminescence | hit rate 0.99% among 340,000 | P51843 | inhibition, % at 6.75 µM;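 active = inhibition above the mean over all tested compounds plus 3 SD, cut at about 4.2% in these data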;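 also: 0% = DAX1-transfected cells with DMSO and 100% = empty-vector control cells with DMSO; inhibition shows as a rise in luminescence from relieved DAX1 repression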
# Target sequence (P51843 207-470 limits assumed): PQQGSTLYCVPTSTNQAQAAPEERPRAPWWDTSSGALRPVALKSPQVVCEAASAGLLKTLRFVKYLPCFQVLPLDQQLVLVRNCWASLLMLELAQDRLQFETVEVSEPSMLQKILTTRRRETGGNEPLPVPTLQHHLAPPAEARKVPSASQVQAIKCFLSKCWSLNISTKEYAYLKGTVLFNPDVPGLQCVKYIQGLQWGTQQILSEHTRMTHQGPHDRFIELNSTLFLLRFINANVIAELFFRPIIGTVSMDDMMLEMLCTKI
# DAX1 inh-2 = DAX1 (NR0B1) inhibition, primary screen; HEK293T StAR-luciferase reporter, SF-1/DAX-1 repression relief; inhibition, % at 6.8 µM; hit rate 1.1% among 370,000;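 active = inhibition above the mean over all tested compounds plus 3 SD, cut at about 3.6% in these data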;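 also: 0% = DAX-1 cells with DMSO and 100% = cells lacking DAX-1 with DMSO; higher inhibition means more luminescence from relief of DAX-1 repression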
# * = called active by the depositor; . = no result shown. An excerpt weighted towards active compounds, which were near 4.1% of everything screened.
SMILES,ssDAF-12 act,hgDAF12 agonist,hcDAF-12 act,DAX1 inh-1,DAX1 inh-2
O=C(Nc1cccnc1Cl)c1cc(-c2ccc(F)cc2)on1,-1.5,-0.7,0.0,5.0*,-0.1
N/C(=N\OC(=O)COc1ccccc1)c1ccccn1,-0.6,11.1*,0.3,2.5,2.7
CCC[C@H]1[C@@H](N(C)CC2CCCCC2)CC[C@@]23CCCN2C(=O)CCC[C@@H]13,-1.1,-1.6,-0.3,.,.
COc1ccc(C2C(C(=O)Nc3ccc(Cl)cc3)CCC(=O)N2c2ccc(OC)cc2)cc1 (stereo not given),-1.6,-4.2,-3.0,.,-1.3
CC/C(C)=N/N1C(=O)c2ccccc2NC1(C)CC (stereo not given),-1.3,6.6,1.0,6.2*,0.3
COc1cccc(C(=O)NOCc2ccccc2)c1OC,0.9,10.3,2.7,0.7,4.4*
NNC(=O)CNc1ccccc1Cl,1.0*,-0.5,-0.3,1.9,0.2
COc1ccc2nc(NC(=O)c3c(C)noc3C)sc2c1,-0.3,7.2,1.4,0.7,1.8
CNNC(=O)C(=O)NNS(=O)(=O)c1ccccc1,-0.4,-0.4,2.8,5.8*,0.6
C/C(=N\Nc1nc2ccccc2[nH]1)c1ccc(N2CCOCC2)cc1,0.0,7.5,3.4,0.1,3.9*
CC(=O)c1ccc(NC(=O)c2cc(C)nc3ccccc23)cc1,-0.9,8.9,0.0,4.4*,0.5
C[C@H]1[C@H](NC(=O)c2ccc(Cl)cc2)CC[C@@]23CCCN2C(=O)CCC[C@@H]13,-1.7,-2.2,-0.4,.,.
C[C@@H]1CCCCO[C@H](CN(C)Cc2ccncc2)[C@@H](C)CN([C@H](C)CO)C(=O)c2cc(N(C)C)ccc2O1,-0.8,1.4,-1.0,.,-0.5
Cc1ccc2c(c1)c1c3n2CCN(CCC#N)C3CCC1 (stereo not given),-0.5,-0.7,1.3,4.5*,0.1
N#CC1=C(N)Oc2c(oc(CO)cc2=O)C1c1ccsc1 (stereo not given),-0.2,0.3,0.2,-1.1,-0.5
O=C(c1cccs1)N1CCn2c1nc1ccccc12,-0.6,6.8,5.2,1.7,4.3*
C=CCNC(=O)N1CCC(c2nc3ccc(Cl)cc3[nH]2)CC1,-0.5,-4.5,0.9,.,0.7
COc1cc(Cl)cc(C(c2c(C(=O)O)[nH]c3ccccc23)c2c(C(=O)O)[nH]c3ccccc23)c1O,-0.8,1.6,5.7*,1.3,0.6
Cc1ccc(C(=O)Nc2ccc(N3CCN(C)CC3)cc2)cc1,1.3*,10.0,1.2,3.7,1.7
Clc1cccc(Cl)c1/C=N\Nc1nccs1,-0.3,2.4,1.4,0.6,-0.4
Cc1cc2ncc(-c3ccc(Cl)cc3)c(N)n2n1,-0.3,7.6,0.3,0.8,4.0*
Cc1ccc(C(=O)N/C(N)=N/c2nc3ccccc3o2)cc1,-0.8,2.9,-0.9,-0.3,0.2
CCC(CO)Nc1ccn2nc(-c3cc(OC)c(OC)c(OC)c3)cc2n1 (stereo not given),-1.4,1.0,0.5,.,0.3
O=C(C1CCCN(S(=O)(=O)c2ccc(Br)s2)C1)N1CCN(Cc2ccccc2)CC1 (stereo not given),-1.9,-1.9,-2.4,.,-2.5
O=C(Nc1ccc(NC(=S)NC(=O)c2ccco2)cc1)c1ccccc1,-1.5,1.0,-2.6,-1.9,0.0
SMILES,ssDAF-12 act,hgDAF12 agonist,hcDAF-12 act,DAX1 inh-1,DAX1 inh-2
CCCCCCCCN1CCS(=O)(=O)N(Cc2ccc(C)cc2)C(C(=O)OC)C1 (stereo not given),-0.8,0.2,-0.9,.,-0.3
O=C(Nc1ccccc1OC(F)F)c1ccc(F)cc1,-1.1,-0.3,-2.6,-1.5,0.8
O=[N+]([O-])c1cccc(S(=O)(=O)Nc2cccc(-c3ccc(N4CCOCC4)nn3)c2)c1,-0.2,3.2,0.1,-0.7,4.4*
CCC(C)N(C(=O)CSc1nnc(-c2cccnc2)n1C1CCCCC1)C(C)CC (stereo not given),-1.3,-2.2,-1.2,.,-1.3
CCOc1ccc2nc(CN3CCN(Cc4ccccc4OCC)C(CCO)C3)ccc2c1 (stereo not given),-1.7,-4.9,-3.6,-2.6,-1.0
O=[N+]([O-])c1ncccc1OCc1ccccc1Br,-0.7,1.0,-1.8,0.0,-0.1
COc1ccccc1N1CCN(CCOc2c(OC)cccc2OC)CC1,-1.4,-2.7,-1.0,4.6*,-0.1
